The results in this text go back to PubChem BioAssay AID651815 (National Center for Advancing Translational Sciences (NCATS), 2012).

In all, about 2,100 compounds went through this assay and about 1,100 (52%) were called active. Roughly 29% stayed inconclusive and do not appear here. Calls follow the shape of the dose curve; as a rule, active = well fitted inhibition curve with a large enough effect; inconclusive = small, poorly fitted or top-dose-only effect; inactive = no such curve, though single readings can be large or run the other way. The set was probably picked from earlier hits. This is one part of the list.
Potency is read from the fitted curve at half-maximal effect.

DNA dC->dU-editing enzyme APOBEC-3F (Homo sapiens), sequence (Q8IUX4 whole entry, looked up): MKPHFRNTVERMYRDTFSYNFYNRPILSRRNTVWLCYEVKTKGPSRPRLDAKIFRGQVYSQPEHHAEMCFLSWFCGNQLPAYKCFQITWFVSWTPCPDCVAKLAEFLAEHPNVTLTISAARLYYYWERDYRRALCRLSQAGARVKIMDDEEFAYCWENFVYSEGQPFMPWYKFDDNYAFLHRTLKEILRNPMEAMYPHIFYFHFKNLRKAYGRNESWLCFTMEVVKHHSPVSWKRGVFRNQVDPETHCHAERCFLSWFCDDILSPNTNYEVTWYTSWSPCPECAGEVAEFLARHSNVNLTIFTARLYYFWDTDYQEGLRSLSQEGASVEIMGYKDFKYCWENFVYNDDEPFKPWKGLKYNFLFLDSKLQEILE

This test has as its target DNA dC->dU-editing enzyme APOBEC-3F (Homo sapiens) (UniProt Q8IUX4). As to the kind of experiment: qHTS for inhibitors of Vif-A3F interactions: Cherry picks counterscreen. Also: nearly all actives have a fitted effect of over 65% in size. The following applies: HeLa A3F-eYFP/Vif cells, eYFP fluorescence, 24 h; series mostly up to 46.1 µM. Put shortly:
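HeLa cells stably expressing A3F-eYFP and Vif, cultured overnight, then treated 24 h at 37 degrees C with compounds at several concentrations; yellow fluorescence (488 nm Ex/500-530 nm Em) imaged on Acumen; MG132 positive control.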
In general terms: Quantitative high-throughput screening tests each substance at several concentrations.
With `COc1ccc(NC(=O)c2c(Cl)n(C)c3ccccc23)cc1`, the Potency is 14 µM (active).

For the molecule `COc1ccc(N2CC(C(=O)N/N=C/c3ccc(C)cc3)CC2=O)cc1` (stereo unspecified), the Potency was 3.53 µM (active).

As for `Cc1noc(C)c1CSc1nc2ccccc2c(=O)n1-c1ccccc1`, the Potency was 3.53 µM (active).

As for `CC(CC(=O)Nc1ccc2c(c1)c(=O)n(C)n2-c1ccccc1F)c1ccccc1` (stereo unspecified), the Potency was 12.5 µM (active).

For the molecule `NNC(=O)c1cc2sccc2s1`, the Potency entry is “inactive”.

As for `O=C1S/C(=C\c2ccc(N3CCOCC3)o2)C(=O)N1c1ccccc1`, the Potency is 3.53 µM (active).

Turning to `CN(C)c1ccc(/C=C2/C[N+](C)(C)C/C(=C/c3ccc(N(C)C)cc3)C2=O)cc1`, the Potency was 7.31 µM (active).

Turning to `C=CCN1C=CC(=C/C=C(/C#N)C(=O)OCC)C=C1`, the Potency is 4.61 µM (active).

As to `Cc1ccnc(NC(=O)Nc2ccc3c(c2)N(C)C(=O)CS3)c1`, the Potency was 23.1 µM (active).

As to `CCN(CC)c1ccc2cc(-c3nc(-c4cccs4)no3)c(=O)oc2c1`, the Potency is 0.291 µM (active).

As to `O=C1CC(c2cc(Br)ccc2F)c2cc3c(cc2N1)CCC3` (stereo unspecified), the Potency is 1.12 µM (active).

As for `Cc1cc(/C=N/NC(=O)c2cc3ccccc3o2)c(C)n1C`, the Potency entry was “inactive”.

`CC(C)=CCn1c2ccc(NC(=O)NCc3ccc(F)cc3)cc2c(=O)n1C`: the Potency was 3.14 µM (active).

Take `CN(/N=C/c1ccc(N(C)C)cc1)C1=NS(=O)(=O)c2ccccc21`: the Potency was 11.2 µM (active).

Take `CCOc1ccc(NC(=O)/C(C#N)=C/c2ccc(N3CCCC3)c(C)c2)cc1`: the Potency was 5.8 µM (active).

As for `CCCN1C(=O)/C(=C\C=C2\N(CC)c3ccccc3C2(C)C)SC1=S`, the Potency was 2.59 µM (active).

For `CCN1CCc2nc3sc(C(=O)c4ccccc4)c(N)c3cc2C1`, the Potency was 23.1 µM (active).

In the case of `N#Cc1cc2ccccc2nc1SCC(=O)Nc1ccccc1N1CCOCC1`, the Potency result is “inactive”.

As for `Cc1ccc2nsnc2c1NC(=O)c1ccc(-c2cc(Cl)ccc2Cl)o1`, the Potency is 14 µM (active).

For the molecule `Cc1ccccc1NC(=O)c1sc2nc3c(c(-c4ccco4)c2c1N)CCC3`, the Potency entry is “inactive”.

With `COc1ccc(C(=O)C[n+]2cc(Br)cc3ccccc32)cc1`, the Potency was 16.4 µM (active).

On to `N#Cc1sc2nc(-c3cccs3)cc(-c3ccc(Cl)cc3)c2c1N`, for which the Potency was 12.5 µM (active).

As for `CCCN1CCC(=NNc2ccc(S(=O)(=O)N3CCOCC3)cc2[N+](=O)[O-])CC1`, the Potency is 3.96 µM (active).

Turning to `COC(=O)c1cnc(Nc2cc(C)ccc2OC)c2ccccc12`, the Potency result was “inactive”.

On to `Cc1ccc(-c2ccc(/C=N/NC(N)=S)o2)cc1`, for which the Potency result was “inactive”.

With `CCOC(=O)/C(=C/C1=CC(=C/N(C)C)/C(=O)O1)C(C)=O`, the Potency result is “inactive”.

Consider `CN(C)c1ccc(/C=C/c2ccnc3ccccc23)cc1O`, for which the Potency was 18.4 µM (active).

With `CC(C)(C)OC(=O)NC(Cc1ccccc1)C(=O)N1CCC(C(=O)NCC(=O)Nc2ccc(F)cc2)CC1` (stereo unspecified), the Potency was 23.1 µM (active).

For `O=C(c1ccccc1)C1C(=O)c2ccccc2C1=O`, the Potency result is “inactive”.

Consider `CCOC(=O)c1cc(-c2ccccc2)sc1NC(=S)Nc1cc(C)ccn1`, for which the Potency is 18.4 µM (active).

On to `CCCCOc1ccc2c(c1)/C(=C(\C(Cl)=C(Cl)Cl)[N+](=O)[O-])N2`, for which the Potency result is “inactive”.

As for `CC[n+]1ccc(/C=C/c2c[nH]c3ccccc23)cc1`, the Potency is 1.84 µM (active).

For the molecule `CCOC(=O)c1cc2n(c1N)-c1ccccc1C2=O`, the Potency was 18.4 µM (active).

Consider `Nc1c(C(=O)Nc2ccc(S(=O)(=O)N3CCCC3)cc2)sc2nc3cc4c(cc3cc12)CCC4`, for which the Potency is 14.6 µM (active).

Regarding `COc1ccc(NC(=O)C2(C)Cc3c(-c4cccc(C(N)=O)c4)ccnc3O2)cc1` (stereo unspecified), the Potency was 6.27 µM (active).

`CCc1ccc(-c2cc(C(F)(F)F)n3nc(C(=O)Nc4cnn(Cc5ccc(C)cc5)c4)cc3n2)s1`: the Potency is 16.4 µM (active).

As for `CCOC(=O)c1c(NC(=O)CSc2nc3ccc(OC)cc3[nH]2)sc2c1CC(C)(C)NC2(C)C`, the Potency entry is “inactive”.

In the case of `c1ccc2c(c1)nc(N1CCOCC1)c1nnnn12`, the Potency is 20.6 µM (active).

On to `CCn1c(SCC(=O)Nc2cccc(O)c2)nc2c1c(=O)n(C)c(=O)n2C`, for which the Potency result is “inactive”.

On to `Cc1ccc(-c2nc(-c3cc4cccc(OCc5cccc(F)c5)c4oc3=O)no2)cc1`, for which the Potency is 23.1 µM (active).

For the molecule `Cc1cccc(N2CCN(Cc3cn(C)nc3-c3ccccc3F)CC2)n1`, the Potency is 6.27 µM (active).

With `CN1/C(=C\C=C(/C#N)C(=O)Nc2ccccc2F)C(C)(C)c2ccccc21`, the Potency was 16.4 µM (active).

As for `Cc1cccc(-n2c(N)c(-c3nc4ccccc4n3C)c3nc4ccccc4nc32)c1`, the Potency result was “inactive”.

On to `C=C(C)CNC(=S)NNC(=O)c1ccco1`, for which the Potency result was “inactive”.

For `CCCOc1cc(N(CC)CC)ccc1/C=C(/C#N)c1nc2ccc(C)cc2[nH]1`, the Potency result is “inactive”.

With `Cc1sc2ncn(CC(=O)NCc3ccccc3)c(=O)c2c1C`, the Potency entry is “inactive”.

For the molecule `COc1ccccc1/C=N/NC(=S)Nc1cccnc1`, the Potency entry was “inactive”.

In the case of `CCOc1ccccc1Oc1nc(C)nc2c1oc1ccccc12`, the Potency is 2.31 µM (active).

Turning to `CCOc1ccc(C2CC(c3c(O)c4ccccc4oc3=O)=NN2c2ccccc2)cc1OC` (stereo unspecified), the Potency is 14.6 µM (active).

Turning to `Cc1ccccc1NCC(=O)N=Nc1c(O)[nH]c2ccc([N+](=O)[O-])cc12`, the Potency result was “inactive”.

In the case of `C=CCn1cc(/C=C/c2cc[n+](C)cc2)c2ccccc21`, the Potency was 0.198 µM (active).

Consider `OCC[n+]1ccc(/C=C/c2c[nH]c3ccccc23)cc1`, for which the Potency was 5.8 µM (active).

Turning to `CC(C)n1c(O)c(N=Nc2ccc(Cl)nn2)c2ccccc21`, the Potency is 18.4 µM (active).

Turning to `CN(C)CCNc1ccc2ncn3c4ccc(O)cc4c(=O)c1c23`, the Potency is 20.6 µM (active).

Regarding `CN(C)C=Nc1c(Br)cc(Br)c2nonc12`, the Potency is 9.2 µM (active).

As to `FC(F)(F)c1ccccc1NC(=S)NN=C1CCCCCC1`, the Potency result is “inactive”.

In the case of `CCOC(=O)c1ccc(NC(=S)NC(=O)C2CCCC2)cc1`, the Potency result was “inactive”.

Take `Cc1cccc2cc3c(N)c(C(=O)N4CCOCC4)sc3nc12`: the Potency is 16.4 µM (active).

`CC1(C)Cc2ccccc2C2CC(O)C(=O)N21` (stereo unspecified): the Potency was 18.4 µM (active).

`O=C1S/C(=C/c2ccc(N3CCOCC3)o2)C(=O)N1Cc1c(F)cccc1Cl`: the Potency was 2.23 µM (active).

On to `CCOC(=O)c1[nH]c(C)c(C(=O)Nc2ccccc2F)c1C`, for which the Potency was 3.14 µM (active).

Consider `O=C1c2cccc3c([N+](=O)[O-])ccc(c23)C(=O)N1c1ccccn1`, for which the Potency entry was “inactive”.

With `COc1ccccc1N=C(C)C1=C(O)CC(c2ccccc2)CC1=O` (stereo unspecified), the Potency was 0.994 µM (active).

In the case of `C=CCN1C(=O)/C(=C/c2ccc(O)c(OC)c2)S/C1=N/c1nccs1`, the Potency result was “inactive”.

As to `O=c1oc2cc(O)ccc2cc1-c1nc(-c2ccc(Cl)c(Cl)c2)cs1`, the Potency is 2.06 µM (active).

As to `CCCCN(CCC(=O)O)c1ccc(/C=C/c2ccnc3ccccc23)cc1`, the Potency was 18.4 µM (active).
